The text below walks through data of PubChem BioAssay AID652100 (National Center for Advancing Translational Sciences (NCATS), 2013).

Activity calls are given as the source filed them.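 The calls were made as follows: active = compounds that bring Gaucher patient macrophage uptake of dying cells up to about normal macrophage levels; inactive = the rest.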

This assay is described as follows: Extended Characterization of Activators of N370S glucocerebrosidase as a Potential Chaperone Treatment of Gaucher Disease: Efferocytosis Index. Conditions: Gaucher patient macrophages, apoptotic Jurkat efferocytosis imaging. The source says: Glucocerebrosidase (GCase) catalyzes the hydrolysis of beta-glucocerebroside (GC) to glucose and ceramide in lysosomes. Mutations in the glucocerebrosidase gene result in Gaucher disease, an autosomal recessive lysosomal storage disorder. Many of the mutations encountered in patients with Gaucher disease are missense alterations that may cause misfolding, decreased stability and/or mistrafficking of this lysosomal protein. […] These inhibitors include iminosugar analogs and other inhibitors that were discovered as part of previous work. However, the enhancement of enzyme activity by the chaperone action of an enzyme inhibitor must be balanced against the direct inhibition of the enzyme. […] In this extended characterization of our probe, we have further characterized the activity of probes in relevant models of Gaucher disease. This assay examine efferocytosis in patient-derived macrophages following compound incubation. NIH Chemical Genomics Center [NCGC] NIH Molecular Libraries Probe Production Centers Network [MLPCN] MLPCN Grant: MH086442 Assay Submitter (PI): Ellen Sidransky, NHGRI
Jurkat T-cells were stained with green cell tracker (Molecular Probes), and apoptosis was induced using UVB radiation for 2 min (BioRad). […] The number of T-cells taken up by macrophages was counted and normalized to the number of cells per field.
Consider `C#Cc1ccc(NC(=O)c2cnn3c(C)cc(C)nc23)cc1`, for which the outcome is “active; similar to control”.
